ADAM10 inh – ADAM10 inhibition, QFRET primary screen; recombinant ADAM10, EDANS/DABCYL FRET peptide cleavage, 3 h; O14672; 0.62% of 370,000 active; inhibition, % at 7 µM;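 active means inhibition above a per-campaign cutoff equal to the mean of compounds falling between control-based bounds plus 3 SD, cut at about 20% in these data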;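 further: 0% = DMSO wells while the 100% control is not disclosed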
proKLK7 act – proKLK7 (human) activation, primary screen; purified proKLK7, EDANS-DABCYL substrate fluorescence; 100% is mature enzyme control, 0% vehicle; activation, % at 7 µM; 0.9% of 370,000 active; AID 652039;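 active means activation above the mean of all tested compounds plus 3 SD, computed per campaign excluding outliers beyond control limits, cut at about 13% in these data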
Target sequence (P49862 whole entry, looked up): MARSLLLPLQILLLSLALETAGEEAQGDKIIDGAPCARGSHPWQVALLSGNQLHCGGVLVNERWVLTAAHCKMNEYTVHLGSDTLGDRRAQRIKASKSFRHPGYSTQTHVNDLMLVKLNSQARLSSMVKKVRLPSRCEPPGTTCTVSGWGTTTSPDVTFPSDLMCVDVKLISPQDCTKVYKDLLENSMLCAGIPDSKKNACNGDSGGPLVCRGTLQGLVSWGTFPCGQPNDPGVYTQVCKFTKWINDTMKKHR
NR3A LBD binder – modulators (binders) of human NR3A ligand-binding domain. NR3A LBD differential scanning fluorimetry, Tm shift; 0% = protein alone, 100% = glycine-bound protein. Tm shift relative to glycine control, % at 25 µM. 2.5% of 340,000 active;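 active means melting temperature shift of at least 10% of the positive control shift, at one fixed dose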
rCAG RNA binder – r(CAG) repeat RNA binding. TO-PRO-1 dye displacement fluorescence. inhibition, % at 3 µM. 1.3% of 370,000 active. AID 651821;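 active means inhibition above the plate cutoff, the mean of all test compounds on that plate plus 3 SD, cut at about 35% in these data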;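 further: 0% = DMSO alone and 100% = 100 µM mitoxantrone as full dye displacement; higher means more dye released from RNA so lower well fluorescence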
ADAM17 inh – ADAM17 inhibition, QFRET primary screen; P78536; recombinant ADAM17, EDANS/DABCYL FRET peptide cleavage; inhibition, % at 6.95 µM; 0.83% of 370,000 active; AID 720648;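 active means inhibition above the mean of compounds lying between control limits plus 3 SD, set per campaign, cut at about 8.5% in these data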;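 further: 0% = DMSO-only wells as the low control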
AHR act – activates the human aryl hydrocarbon receptor; P35869; activation, % at 5 µM; AID 2796; AHR-responsive luciferase reporter cells, luminescence; 2.5% of 320,000 active; in the data active means activation above about 47%;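 further: 0% = vehicle wells and 100% = reference agonist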
* marks the source's active call; other numbers are inactive results. An excerpt weighted towards active compounds, which were near 7% of everything screened.

For CCOc1ccc(/C=N/NC(=O)c2cc3c(OC)cccc3[nH]2)cc1 the results were ADAM10 inh -32, proKLK7 act -9, NR3A LBD binder -2, rCAG RNA binder 5, ADAM17 inh -17 and AHR act 33.
For C/C(=N/NC(=O)c1cnccn1)c1ccncc1 the results were ADAM10 inh 1, proKLK7 act -1, NR3A LBD binder -1, rCAG RNA binder -2, ADAM17 inh 3 and AHR act 12.
COC(=O)[C@@]12C[C@@H](CC(=O)NCCC(C)C)C(=O)N(Cc3cccc4ccccc34)C1=CCC(C)(C)C2 was read as ADAM10 inh -5, proKLK7 act 1, rCAG RNA binder 2 and ADAM17 inh 3.
For COc1ccc(C(=O)Nc2ccc(NC(=O)c3cccs3)cc2)cc1Cl the results were ADAM10 inh 7, proKLK7 act 0, NR3A LBD binder 34*, rCAG RNA binder 3, ADAM17 inh 1 and AHR act -6.
For COc1cccc(CNC(=O)COc2cc3c(c4oc(=O)cc(C)c24)CCC(C)(C)O3)c1 the results were ADAM10 inh inactive, proKLK7 act -39, NR3A LBD binder -2, rCAG RNA binder 4, ADAM17 inh inactive and AHR act 4.
For CC(=O)Nc1ccc(C(=O)N/N=C/c2cccnc2)cc1 the results were ADAM10 inh -8, proKLK7 act 0, NR3A LBD binder 0, rCAG RNA binder -4, ADAM17 inh -3 and AHR act 1.
Screening O=C1CS/C(=N/N=C/c2c[nH]c3ccccc23)N1 returned ADAM10 inh -2, proKLK7 act 0, NR3A LBD binder 2, rCAG RNA binder 2, ADAM17 inh -3 and AHR act 78*.
For CN1C(c2ccccc2)CC2CN(c3ccccc3)C(=O)C21 (configuration not stated) the results were ADAM10 inh -1, proKLK7 act -1, rCAG RNA binder 4 and ADAM17 inh -1.
Screening COc1cccc(C(=O)N2CCC[C@@H]2C(=O)N2CCC[C@H]2C(=O)NCc2ccncc2)c1 returned ADAM10 inh 2, proKLK7 act 0, rCAG RNA binder 1 and ADAM17 inh 3.
`CC(=O)Nc1cccc(-c2nc3ccccc3[nH]2)c1` gave ADAM10 inh -8, proKLK7 act 0, NR3A LBD binder -15, rCAG RNA binder 0, ADAM17 inh -6 and AHR act 47*.
For O=C1C=CC(=O)c2c(O)c(N3CCN(CCO)CC3)c(Cl)c(O)c21 the results were ADAM10 inh -53, proKLK7 act 0, NR3A LBD binder -4, rCAG RNA binder 26 and ADAM17 inh -16.
`CCCCn1[nH]c(-c2ccccc2)cc1=O` gave ADAM10 inh 1, proKLK7 act 1, NR3A LBD binder -1, rCAG RNA binder 8, ADAM17 inh 5 and AHR act 0.
For N#CCCN(Cc1ccccc1)C(=O)c1nccnc1C(=O)O the results were ADAM10 inh -7, proKLK7 act 0, NR3A LBD binder 2, rCAG RNA binder 2, ADAM17 inh -3 and AHR act 0.
`COc1ccc(-c2cn3cccnc3n2)cc1NC(=O)C1CC1` gave NR3A LBD binder 0 and AHR act 45.
Screening Cn1c(NC(=S)Nc2ccccc2)nc2ccccc21 returned ADAM10 inh -1, proKLK7 act -1, NR3A LBD binder -1, rCAG RNA binder 6, ADAM17 inh 0 and AHR act 60*.
CCc1nc2oc3ccccc3c(=O)c2c(=O)n1-c1ccc(C)cc1 was read as ADAM10 inh -1, proKLK7 act 0, NR3A LBD binder -1, rCAG RNA binder 13, ADAM17 inh 5 and AHR act 64*.
Screening COc1ccc(/C=N/NC(=O)c2ccc3ccccc3c2)cc1OS(=O)(=O)c1ccc(NC(C)=O)cc1 returned ADAM10 inh -3, proKLK7 act -25, NR3A LBD binder 28*, rCAG RNA binder 21, ADAM17 inh 0 and AHR act 6.
`CC(C)C(c1nnnn1Cc1ccccc1)N(CCCO)Cc1cc2cc3c(cc2[nH]c1=O)OCO3` (configuration not stated) gave ADAM10 inh -93, proKLK7 act 9, NR3A LBD binder -1, rCAG RNA binder -6, ADAM17 inh -33 and AHR act 64*.
`Cc1nc(C(F)(F)F)nc(Nc2ccc(Br)cc2)c1C#N` gave ADAM10 inh 7, proKLK7 act -2, NR3A LBD binder 2, rCAG RNA binder 0, ADAM17 inh -1 and AHR act 51*.
Screening COc1c(Cl)cccc1-c1cn2ccc(C)cc2n1 returned ADAM10 inh -118, proKLK7 act 1, NR3A LBD binder 11*, rCAG RNA binder -4, ADAM17 inh -41 and AHR act 4.
CCOc1ccccc1NC(=O)Nc1ccc2c(c1)CCC2 was read as ADAM10 inh -3, proKLK7 act 0, NR3A LBD binder 2, rCAG RNA binder 3, ADAM17 inh 3 and AHR act 78*.
FC(F)(F)c1cc(Cl)c2nc(-c3ccccc3)c(Cc3cccc(Cl)c3)n2c1 was read as ADAM10 inh 5, proKLK7 act 0, rCAG RNA binder 41* and ADAM17 inh 2.
O=S1(=O)c2ccc(Br)cc2OC[C@@H](c2ccccc2)N1Cc1cn(CCC2OCCCO2)nn1 was read as ADAM10 inh -4, proKLK7 act 0, rCAG RNA binder 6 and ADAM17 inh -8.
For Cc1nc(N2CCC(C)CC2)c2c(C)c(C(=O)Nc3ccc(C(F)(F)F)cc3)sc2n1 the results were ADAM10 inh -10, proKLK7 act 0, NR3A LBD binder 13*, rCAG RNA binder 0, ADAM17 inh -3 and AHR act -1.
Screening CCOC(=O)C[C@H]1c2ccccc2S(=O)(=O)N1Cc1ccc(Cl)cc1 returned ADAM10 inh 6, proKLK7 act -1, NR3A LBD binder 13*, rCAG RNA binder -6, ADAM17 inh 2 and AHR act 0.
For O=c1[nH]c(O)c(/C=C2\C=Nc3ccccc32)[nH]1 the results were ADAM10 inh -4, proKLK7 act 0, NR3A LBD binder 31*, rCAG RNA binder 2 and ADAM17 inh 0.

Bioassay records from PubChem BioAssay.
